Screens deposited in PubChem by National Center for Advancing Translational Sciences (NCATS).
Sampled rows, rich in hits. Any-hit rate of the full collection: about 19%.
DT40 TDP1 CPT: qHTS for Inhibitors of human tyrosyl-DNA phosphodiesterase 1 (TDP1): qHTS in cells in presence of CPT; Potency, µM (doses to about 46.2 µM), without a hit: top-dose activity change, negative = growth inhibition, hits mostly inhibitors; AID 686979, 2013; chicken DT40 Tdp1-/-;hTDP1 cells + 20 nM CPT, ATP luminescence, 48 h; hit rate 12% among 420,000; note: potency is the fitted concentration of half-maximal effect; nearly all actives have a fitted effect of over 55% in size
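Cell growth measured by CellTiter-Glo luminescence after a minimum 48 h, 37 C compound exposure with 20 nM CPT in Tdp1-knockout DT40 cells stably expressing hTDP1, seeded 400/well; qHTS titration format.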
HT1080 IDH1KD tx: qHTS for induction of synthetic lethality in tumor cells producing 2HG: qHTS for the HT-1080-IDH1KD cell line. hit rate 2% among 360,000. HT-1080 IDH1 knockdown viability, ATP luminescence, 48 h. Potency, µM (series often up to 46.1 µM), inactives show top-dose activity, negative = toxicity, actives largely listed as cytotoxic. AID 686971, 2013;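 note: potency is the fitted concentration of half-maximal effect; 0% = DMSO wells and -100% = cell-free medium wells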
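Using the IDH1-knockdown HT-1080 line run in the same batch and compound series as the NT line, viability after 48 h at 37 °C was determined by CellTiter-Glo luminescence and expressed as % activity.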
ELG1 repair inh: qHTS screen for small molecules that inhibit ELG1-dependent DNA repair in human embryonic kidney (HEK293T) cells expressing luciferase-tagged ELG1. HEK293T ELG1-luciferase reporter, luminescence, 16 h; DNA damage induced by 5-fluorouridine. Potency, µM (series often up to 46.1 µM), for the others: at the top dose activity change, negative = inhibition, most hits filed as inhibitors. hit rate 2.3% among 330,000. AID 504467, 2011; note: potency is the fitted concentration of half-maximal effect; nearly all actives have a fitted effect of over 55% in size
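5-Fluorouridine DNA damage + compound/DMSO, 2,000 cells/well, 16 h, 37 °C/5% CO2. ONE-Glo, 30 min RT, luminescence. Readout = decrease in reporter signal.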
HT1080NT lethal: qHTS for induction of synthetic lethality in tumor cells producing 2HG: qHTS for the HT-1080-NT fibrosarcoma cell line | Potency, µM (doses to about 46.1 µM), for the others: top-dose activity, negative = less viability, hits mostly cytotoxic | hit rate 1.6% among 360,000 | HT-1080-NT fibrosarcoma viability, CellTiter-Glo ATP luminescence, 48 h | AID 686970, 2013;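 note: NT is the 2HG producing partner of a matched IDH1 knockdown line; potency is the fitted concentration of half-maximal effect; 0% = DMSO-treated cells and -100% = media-only wells without cells; nearly all actives have a fitted effect of over 55% in size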
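Viability of the 2HG-overproducing fibrosarcoma line after 48 hours of compound exposure at 37 degrees C was determined by luminescence with CellTiter-Glo, and concentration-effect curves were then fitted and categorized.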
DT40 TDP1 no CPT: qHTS for Inhibitors of human tyrosyl-DNA phosphodiesterase 1 (TDP1): qHTS in cells in absence of CPT; Potency, µM (highest dose often 46.2 µM), for inactives: at the highest dose activity change, negative = growth inhibition, usual class: inhibitors; hit rate 15% among 420,000; AID 686978, 2013; DT40 Tdp1-/- hTDP1 cells, no CPT, ATP luminescence, 48 h; note: potency is the fitted concentration of half-maximal effect; nearly all actives have a fitted effect of over 55% in size
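Chicken DT40 Tdp1-/- cells stably complemented with human TDP1 were seeded at 400 cells/well with DMSO in place of 20 nM camptothecin. After compound pinning, cells grew at least 48 hr at 37 °C; viability read by CellTiter-Glo luminescence.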
IL1B secr inh: qHTS for Inhibitors of Inflammasome Signaling: IL-1-beta AlphaLISA Primary Screen; THP-1 LPS/ATP IL-1B secretion, AlphaLISA, 16 h; hits give low values; activity change, % at 57.5 µM; hit rate 4.7% among 360,000; AID 743279, 2014; in the data active = activity change below about -50%; inconclusive = mostly about -30% to -49%
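Secreted IL-1B measured by AlphaLISA bead assay after 16 h compound exposure of THP-1 cells; compounds (final up to 57.5 uM) added 1 h before LPS (250 ng/mL) and ATP (1.25 mM) stimulation; lower signal means less secretion.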
* marks the source's active call; other numbers are inactive results; ? = inconclusive; / = no result shown; [ ] = dose if it differs, or a comment. Unless noted, calls come from the whole dose curve; as a rule, active = well fitted curve in the direction sought with a large enough effect; inconclusive = small, poorly fitted or top-dose-only effect, or another doubt; inactive = no such curve, though single readings can be large; an effect the other way counts as inactive or inconclusive. Unless noted, % is set by controls: 0 for no effect and ±100 for the full control effect.

SMILES | DT40 TDP1 CPT | HT1080 IDH1KD tx | ELG1 repair inh | HT1080NT lethal | DT40 TDP1 no CPT | IL1B secr inh
CC(C)NC(=O)c1ccc2c(c1)N(Cc1ccccc1)C(=O)C(C)(C)O2 | -10% | 10% | -12% | 1% | -21% | -52*
CCOC(CN=c1nc(N(C)C)ss1)OCC | 0.58µM* | ? | / | 6% | 0.73µM* | -101*
COC(=O)c1c(NC(=O)CN2CCN(C(=O)c3ccco3)CC2)c2cc(C)ccc2n1C | -26% | -8% | 21µM* | -12% | ? | 35
CCOC(=O)C(CN1CCCC1)c1ccccc1 (centres undefined) | 0% | 4% | 1% | 3% | 3% | 20
Cc1c(C(=O)Nc2ccc(-c3nnc4n3CCCCC4)cc2)oc2ccc(Br)cc12 | ? | -14% | ? | -9% | ? | -65*
FC(F)Sc1ccc(-n2cc(-c3ccc(Cl)cc3)[n+]3c2CCC3)cc1 | 9.2µM* | 5% | -2% | 3% | 8.2µM* | -19
O=C(O)c1cc(S(=O)(=O)Nc2ccc(N3CCCCC3)cc2)ccc1Cl | 2% | 7% | 6% | 14% | -3% | 3
O=C(C1CCC(CNc2c(N3CCCCC3)c(=O)c2=O)CC1)N1CCc2ccccc2C1 (centres undefined) | ? | -10% | ? | -5% | 16µM* | -7
O=S(=O)(CC(CN1CCCCC1)N1CCCCC1)c1ccccc1 (centres undefined) | 7.3µM* | ? | ? | ? | 4.6µM* | -97*
COc1cccc(CNCC(O)COc2ccc(C(=O)c3ccccc3)cc2)c1 (centres undefined) | ? | ? | -12% | ? | -29% | -19
CS(=O)(=O)N(Cc1ccccc1)c1ccc(C(=O)Nc2ccccc2C(=O)O)cc1 | -4% | 0% | 0% | 1% | -29% | -2
COc1ccc(Cc2c(-c3ccc(F)cc3)nc3c4ccccc4ccn23)c(C)c1 | ? | ? | / | -41% | ? | 6
CN(c1ccccc1)S(=O)(=O)c1ccc(NC(=O)c2ccco2)cc1 | -7% | -11% | 0% | -13% | -23% | -8
CSCCC(NC(=O)c1ccc(Cl)cc1Cl)C(=O)NCC(c1cccs1)N(C)C (centres undefined) | -16% | 2% | / | 3%[9.24 µM] | -23% | 0
COc1ccc(C(=O)OCCN2CCN(C3=NS(=O)(=O)c4ccccc43)CC2)cc1OC | -23% | 3% | 5% | -4% | -24% | 26
CCCCOc1ccc(CC(=O)N(C)OC)cc1 | -4% | / | / | / | -29% | /
CCc1ccccc1NC(=O)Nc1cccn(Cc2ccccc2F)c1=O | ? | -15% | -10% | -6% | ? | -26
O=C(CSc1nnc(-c2ccc(Cl)cc2)n1Cc1ccco1)c1cccs1 | ? | -9%[9.24 µM] | -1% | ? | 21µM* | -6
COc1ccc(OC)c(CNC(=O)c2ccc(Sc3ccc(C)cc3)c(N)c2)c1 | 23µM* | / | / | / | 21µM* | /
CCCn1c(=O)n(-c2ccccc2)c(=O)c2sc3ccccc3c21 | -4% | / | / | / | ? | /
C=CCNc1ncnc2c1ncn2[C@H]1CN(CCc2ccccc2)C[C@@H](CO)O1 | ? | 6% | / | 24% | -29% | -4
Cc1ccc(NC(=O)c2oc3ccc(S(=O)(=O)N4CCC5(CC4)OCCO5)cc3c2C)cc1Cl | ? | / | / | / | -16% | /
Cc1cccc(CS(=O)(=O)c2ncc(Cl)c(C(=O)Nc3c(C)cccc3C)n2)c1 | 3.7µM* | 15µM* | -12% | ? | 4.1µM* | -66*
CC1(C)Cc2ccccc2C(COc2ccccc2)=N1 | ? | 0% | -9% | -12% | ? | -73*
O=C(COC(=O)c1cccc(F)c1)Nc1ccc2c(c1)OCCO2 | -2% | 0% | ? | 0% | -3% | -4
SMILES | DT40 TDP1 CPT | HT1080 IDH1KD tx | ELG1 repair inh | HT1080NT lethal | DT40 TDP1 no CPT | IL1B secr inh
CCOc1ccc2oc(=O)cc(CN3CCN(Cc4ccc(C)cc4)CC3)c2c1 | 23µM* | / | / | / | 15µM* | /
COc1cc(C2=NOC(C(=O)NCc3ccco3)C2)cc(OC)c1OC (centres undefined) | 4.1µM* | / | 4% | / | 3.3µM* | 38
COc1ccc(-c2csc(NC(=O)CCN3C(=O)C4CC=CCC4C3=O)n2)cc1OC (centres undefined) | 21µM* | -4% | ? | 0% | 18µM* | -25
COC(=O)CSc1nc2ccc(NC(=O)c3ccccc3C(=O)N3CCOCC3)cc2s1 | -2% | 16% | -1% | 16% | -14% | -65*
COc1cc(C(CC(=O)NCc2ccccc2)N2Cc3ccccc3C2=O)cc(OC)c1OC (centres undefined) | -21% | / | / | / | -29% | /
Cc1ccc(Nc2nc(N)nc(CN3CCN(c4ccccc4)CC3)n2)cc1Cl | ? | ? | ? | -30% | 18µM* | ?
O=C(c1ccc(CS(=O)c2ccccc2Cl)o1)N1CCN(c2cccc(C(F)(F)F)c2)CC1 (centres undefined) | 0.65µM* | / | / | / | 0.52µM* | /
COc1ccc(-n2ncc3c2CC(C)(C)CC3NC(=O)Cc2nonc2C)cc1 (centres undefined) | -16% | -1% | -7% | 2% | ? | -11
CCOC(=O)c1ccc(Nc2cc(C)nc(-c3ccccc3O)n2)cc1 | ? | 9% | ? | -10% | 29µM* | ?
COc1ccc(C(=O)/C=C/Sc2nc3ccccc3o2)cc1 | 2.6µM* | 3.3µM* | ? | ? | 2.3µM* | -95*
O=C(Cn1cnc2ccccc2c1=O)NCCC(=O)Nc1ccc(F)cc1 | 8% | 6% | 2% | 8% | 6% | 30
CC1=C/C(=N\NC(=S)Nc2cccnc2)CC(C)(C)C1 | 1.3µM* | -12% | ? | -19% | 2.1µM* | 50
CC1CCCN(S(=O)(=O)c2cccc(C(=O)OCC(=O)N(C)Cc3c(F)cccc3Cl)c2)C1 (centres undefined) | 0% | 22% | ? | 13% | 1% | 18
O=C(Nc1nnc(C2=COCCO2)o1)c1ccc(Cl)cc1 | 16µM* | -30% | 13% | -1% | ? | -4
